These results are taken from PubChem BioAssay (NCI).

Test [1] in a line: NCI Yeast Anticancer Drug Screen. Data for the rad50 strain (AID 155).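 Further: 0% = growth of vehicle-only cultures of the same strain.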 The settings on record: S. cerevisiae rad50 strain growth inhibition; at 50.0 µM; hits give high values. The method in brief:
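A DNA repair-deficient yeast mutant serves as the test organism; compound-induced growth inhibition is calculated against vehicle-treated cells.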

Test [2] can be described thus: NCI Yeast Anticancer Drug Screen. Data for the mec2-1 strain (AID 157). The note with it: S. cerevisiae mec2-1 strain, at 50.0 µM, hits give high values. The procedure, abridged: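 Compounds were applied to mec2-1 yeast cells. Their growth was then compared with that of vehicle-treated cultures to give growth inhibition.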
Test [3] can be described thus: NCI Yeast Anticancer Drug Screen. Data for the sgs1 mgt1 strain (AID 161).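 Further: 0% = growth of cultures given vehicle only.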 The note with it: S. cerevisiae sgs1 mgt1 strain, at 50.0 µM, hits give high values. The method in brief: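 Percent growth inhibition was derived by comparing compound-exposed mutant yeast with vehicle-exposed cultures. The strain carries alterations in DNA damage repair.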
Test [4] in a line: NCI Yeast Anticancer Drug Screen. Data for the cln2 rad14 strain (AID 165).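 Further: 0% = growth equal to vehicle treated cultures.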 The note with it: S. cerevisiae cln2 rad14 strain, at 50.0 µM, hits give high values. The method in brief: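 Strain: cln2 rad14 yeast, altered in cell cycle control and DNA damage repair. Read-out: growth inhibition vs vehicle.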
Test [5] is described as follows: NCI Yeast Anticancer Drug Screen. Data for the bub3 strain (AID 167). The note with it: S. cerevisiae bub3 mutant strain, at 50.0 µM, hits give high values. The method in brief: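 Inhibition values come from growth of compound-treated mutant yeast normalised to vehicle-treated controls.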
Test [6] is described as follows: NCI Yeast Anticancer Drug Screen. Data for the mlh1 rad18 strain (AID 175). The settings on record: S. cerevisiae mlh1 rad18 strain growth inhibition; at 50.0 µM; hits give high values. The procedure, abridged:
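A repair-deficient yeast strain is exposed to test compound, and growth is scored relative to vehicle-treated controls.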

Structures are written as SMILES. The panel holds about 79,000 compounds, 15% with a hit somewhere; the sample as a whole holds those more often. A number with no mark means an inactive call. Activity calls are given as the source filed them. No stated cut-off is given here; in the data, active means growth inhibition above about 70%; inactive means the rest.

In the case of `O=C(NC(Nc1ccc(F)cc1)(C(F)(F)F)C(F)(F)F)C(C(F)(F)F)C(F)(F)F`, the growth inhibition is 87.4% (active) in test [1]; 88.6% (active) in test [2]; 91.8% (active) in test [3]; 92.2% (active) in test [4]; 90.7% (active) in test [5]; 93.2% (active) in test [6].
For the compound `NNC(=S)NC1CCCCC1`, the growth inhibition in test [1] was 29.8%; in test [2], -4.45%; in test [3], 29.8%; in test [4], 12.2%; in test [5] it was 16.9%; in test [6], 36%.
`CC1=C/C(=N\N(C)C)C(C(O)(C(F)(F)F)C(F)(F)F)C(C)(C)C1` (stereo not given): the growth inhibition in test [1] was 4.75%; in test [2], -19.1%; in test [3] it was -10.4%; in test [4], 9.35%; in test [5] it was -14.7%; in test [6], -13%.
With `O=C(Nc1ccc(Cl)cc1)c1ccc(Cl)c(Cl)c1`, the growth inhibition in test [1] is -1.6%; in test [2], 14.8%; in test [3], 7.1%; in test [4], -8.6%; in test [5], 11.8%; in test [6], -9.6%.
With `COc1ccc(C2=Nn3c(nc4sc(C)c(C)c4c3=O)SC2)cc1`, the growth inhibition in test [1] was 2.45%; in test [2] it was -8.15%; in test [3] it was -3.7%; in test [4], 19.1%; in test [5], 2.95%; in test [6], -14.3%.
Take `NC(N)=NS(=O)(=O)c1ccc(Nc2c3ccccc3nc3c(C(=O)NNCCO)cccc23)cc1`: the growth inhibition in test [1] is -10.1%; in test [2] it was -2.85%; in test [3], 25.6%; in test [4], -7.7%; in test [5], 15.9%; in test [6] it was -1.65%.
On to `CC[N+](CC)(CC)CCO`, for which the growth inhibition in test [1] was -11.6%; in test [2], -23.6%; in test [3], -10.9%; in test [4], 20.7%; in test [5], -11.5%; in test [6], -18.5%.
As for `CCOC(=O)CC(C)CCO` (stereo not given), the growth inhibition in test [1] is 5.4%; in test [2] it was -5.8%; in test [3], -11.4%; in test [4] it was -0.2%; in test [5] it was -0.3%; in test [6], -8.9%.
On to `C=CCN=C1NC(=O)C(CC(=O)Nc2ccc(C)cc2)S1` (stereo not given), for which the growth inhibition in test [1] was -22.6%; in test [2] it was -0.25%; in test [3], 0.25%; in test [4], 17.4%; in test [5] it was 7.05%; in test [6] it was 7.65%.
`CC(=O)OC1C=CC(OC(C)=O)C2C1[C@H]1C3C=CC=CC3[C@@H]2S1=O` (stereo not given in full): the growth inhibition is -36.8% in test [1]; -35.8% in test [2]; -17.2% in test [3]; -6.5% in test [4]; 6.25% in test [5]; -27.1% in test [6].
Regarding `CC(=O)OC1CCC2(C)C3=C(C(=O)CC2C1(C)C)C1(C)CCC(C(C)CCCC(C)C)C1(C)CC3` (stereo not given), the growth inhibition in test [1] is 0.3%; in test [2] it was 1.6%; in test [3], -25.4%; in test [4], 3.15%; in test [5], 4.3%; in test [6] it was -0.6%.
Regarding `CCOc1ccc(-c2nnc(Nc3ccc(S(=O)(=O)N4CCCCC4)cc3)s2)cc1`, the growth inhibition in test [1] was 10.3%; in test [2] it was 9.6%; in test [3], 13.7%; in test [4] it was -38%; in test [5] it was -2.15%; in test [6], 16.7%.
`Clc1ccc(C2N3CCCCC3[C@@H]3c4[nH]c5ccccc5c4CCN23)cc1` (stereo not given in full): the growth inhibition in test [1] was -11.7%; in test [2] it was -10.8%; in test [3] it was -4.7%; in test [4], -4.65%; in test [5], 0.3%; in test [6], -8.5%.
For `CC1SCC(C)(C)NC1=O` (stereo not given), the growth inhibition in test [1] was 3.85%; in test [2] it was 5.15%; in test [3], -3.95%; in test [4] it was -8.5%; in test [5], 5.7%; in test [6] it was 0.55%.
In the case of `c1ccc(N=C(Nc2ccccc2)N2CCCCC2)cc1`, the growth inhibition in test [1] is -20%; in test [2] it was -50.4%; in test [3], -7.9%; in test [4], 9.85%; in test [5], 9.35%; in test [6], -21.6%.
For the compound `Cc1ccc(Nc2nc3ccccc3nc2NS(=O)(=O)c2ccc(N)cc2)cc1`, the growth inhibition in test [1] is 20.2%; in test [2] it was 11.8%; in test [3], 13.3%; in test [4] it was 5.85%; in test [5], 7.45%; in test [6] it was -4.2%.
On to `COc1cc(CNc2ccc3nc4n(c(=O)c3c2)CCCCC4)cc(OC)c1OC`, for which the growth inhibition in test [1] is -9.7%; in test [2] it was 13.4%; in test [3], 7.3%; in test [4], -19.2%; in test [5], -15.9%; in test [6], -21.2%.
As to `CCc1ccc(O)cc1`, the growth inhibition is -3.4% in test [1]; -25.9% in test [2]; 13.3% in test [3]; 5.85% in test [4]; -11.9% in test [5]; 6.3% in test [6].
Consider `COc1cccc2cc(-n3nnc4ccccc43)c(=O)oc12`, for which the growth inhibition in test [1] is -8.6%; in test [2], 18.1%; in test [3] it was 4.6%; in test [4], 7.6%; in test [5], 25.8%; in test [6], 9.85%.
Regarding `COc1ccc(NC(=O)ON(C)C)cc1`, the growth inhibition in test [1] is 4.45%; in test [2] it was -26.6%; in test [3] it was 5.15%; in test [4] it was -63.1%; in test [5] it was 3.75%; in test [6] it was -5.75%.
